Screens deposited in PubChem BioAssay by Center for Chemical Genomics, University of Michigan.
CDC25B CDK2 inh – human CDC25B-CDK2/CyclinA binding inhibition | z-score (no concentration beside the values) | actives 0.72% (n = 94,000) | HTRF CDC25B-CDK2/CyclinA binding, anti-His/anti-Flag; hits give high values | P30305+P24941; in the data active = z-score above about 3.2
HIV TAR-Tat – HIV-1 TAR-Tat binding disruption. AID 1259389. HIV-1 TAR RNA, Tat peptide displacement FRET; hits give high values. actives 0.6% (n = 100,000). z-score (concentration not given with the values); active = z-score of 3 or more in at least 2 runs
* hit, by the source's call; nt = no result given. Rows were chosen to be rich in hits. Some 0.93% of all compounds tested hit in one or more screens of this group.

SMILES | CDC25B CDK2 inh | HIV TAR-Tat
CSc1ccc(NC(=O)NCCN2CCc3ccccc3C2)cc1 | 12.7* | 1.53
Cc1ccc(-c2nc3nc(C)cc(N(C)C)n3n2)cc1 | -2.06 | 1.93
Cc1cc(C)n(-c2cc(Nc3ccc(F)cc3)ncn2)n1 | nt | -0.72
COc1ccc(/C=c2\sc3nc4c(C)cc(C)cc4n3c2=O)cc1OC | -3.21 | nt
O=C(COc1ccccc1)N1CCN(c2nc3cc(Br)ccc3n3cccc23)CC1 | -1.63 | -0.82
Nc1nc2c(s1)c(=O)[nH]c(=O)n2-c1ccccc1 | 0.38 | 1.22
CCOc1ccc(N2CSC3=C(C#N)C(c4ccco4)CC(=O)N3C2)cc1 (stereo unspecified) | 5.09* | -1.81
CN(CC1COc2ccccc2O1)S(=O)(=O)c1ccc2c(c1)CCCC(=O)N2 (stereo unspecified) | nt | 0.63
O=C(Nc1ccc2c(c1)OCCO2)C1CCCN(c2nnc(-n3cccc3)s2)C1 (stereo unspecified) | nt | 1.31
Cc1ccc(S(=O)(=O)Nc2cc(Sc3nc(C)cc(C)n3)c(O)c3ccccc23)cc1 | -2.33 | nt
CCOc1cccc2c1Oc1[nH]c(-c3cc(OC)c(OC)c(OC)c3)nc(=S)c1C2 | -1.44 | nt
CC1(C)OC(=O)C(=Cc2ccc(Cl)cc2Cl)C(=O)O1 | 9.23* | nt
c1sc2c(c1CN1CCN(C3CCCCC3)CC1)CCCC2 | nt | 1.02
COc1ccc(-c2cc(-c3cccnc3)c(C#N)c(N)n2)cc1 | -0.24 | 3.18*
COc1nc2ccc(C)cc2cc1-c1noc(-c2ccncc2)n1 | -12.6 | 0.7
COc1ccc(NC(=O)c2sc(=S)n3c2[nH]c(=O)c2ccccc23)cc1OC | nt | 3.61
N#CC1=C2SCN(c3ccccc3F)CN2C(=O)CC1c1cccc(Br)c1 (stereo unspecified) | 2.7 | -1.01
CN1C(C(=O)NCc2ccc(F)cc2)=CC(c2ccc(F)cc2)=NS1(=O)=O | -2.65 | 1.47
O=c1[nH]c2ccc(Nc3cc(N4CCOCC4)ncn3)cc2[nH]1 | 8.21* | 0.27
CSc1cccc(NC(=O)NCc2cc(C)n(-c3cccc(Cl)c3)c2C)c1 | nt | -0.14
COc1ccc(-c2noc(-c3nnn(-c4ccc(OC)cc4)c3N)n2)cc1 | nt | 1.02
COC(=O)c1cc(S(=O)(=O)N2c3ccccc3CC2C)c[nH]1 (stereo unspecified) | nt | 21.6*
Cc1ccc(N2CSC3=C(C#N)C(c4cccs4)CC(=O)N3C2)cc1C (stereo unspecified) | 6.15* | -1.54
O=C1NC(c2cccnc2)c2c1n[nH]c2-c1ccco1 (stereo unspecified) | 8.87* | -5.49
O=c1[nH]c2ccc(NCc3cc(Br)ccc3OCc3ccccc3)cc2[nH]1 | 13* | -3.08
SMILES | CDC25B CDK2 inh | HIV TAR-Tat
COc1ccccc1-c1nc(=S)c2c([nH]1)Oc1ccc(F)cc1C2 | -1.68 | 0.17
Cc1cc(C)n(-c2cc(NCc3ccc4c(c3)OCO4)ncn2)n1 | nt | 2.33
N#CC1=C2SCN(CCN3CCOCC3)CN2C(=O)CC1c1ccc(F)cc1 (stereo unspecified) | 0.4 | 1.69
O=C(Nc1cccc(O)c1)c1cccc(N2C(=O)c3cccc([N+](=O)[O-])c3C2=O)c1 | 5.13* | nt
CCc1nc(-c2csc(S(=O)(=O)Nc3ccc(C)cc3C)c2)no1 | nt | 0.67
COc1ccc(Br)cc1C1C(C#N)=C(N)Oc2cc(O)ccc21 (stereo unspecified) | -1.41 | -2.79
O=C(Nc1ccc(Cl)c(Cl)c1)Nn1cnnc1 | 18.3* | nt
O=c1oc(-c2ccccc2)cc(Cl)c1Cl | 13.8* | 1.22
CCc1ccc(C2Nc3ccc(C(=O)O)cc3C3C=CCC32)cc1 (stereo unspecified) | 0.26 | nt
Cc1ccc(C)c(CNC(=O)c2cnc3scc(C)n3c2=O)c1 | nt | 0.04
COc1cc2[nH]c3c(=O)n(CCN4CCCCC4C)cnc3c2cc1OC (stereo unspecified) | -1.13 | 6.38*
Cc1noc(-c2ccccc2)c1NC(=O)NCC1COc2ccccc2O1 (stereo unspecified) | 7* | nt
CCC(=O)N(c1cccc(Cl)c1)C1C=CS(=O)(=O)C1 (stereo unspecified) | -3.85 | 1.25
COCCNC(=O)Nc1cc2ccc(OC)cc2n1C | -0.97 | 0.06
Cc1ccc(N2C(=O)c3[nH]nc(-c4ccc(Br)cc4)c3C2c2cccnc2)cc1 (stereo unspecified) | nt | -0.34
CC1=C(C#N)C(=O)NC(=O)/C1=C\c1ccc(-c2ccccc2)o1 | -5.59 | nt
CN(C)CCCNc1cc(N2CCN(c3ccc(F)cc3)CC2)c2noc3c2c1C(=O)c1ccccc1-3 | 7.4* | 27.8*
CCCc1cc(=O)n2[nH]c(NCc3ccc(SC)cc3)nc2n1 | -1.84 | 1.4
COC(=O)c1ccc(C2Nc3ccc(OC)cc3C3C=CCC32)cc1 (stereo unspecified) | -0.39 | 0.02
Cc1ccc(C2CC(=O)N3CN(Cc4cccnc4)CSC3=C2C#N)cc1 (stereo unspecified) | 5.2* | 0.43
Cc1ccc(C2Nc3ccccc3NC3=C2C(=O)CC(c2cccs2)C3)cc1 (stereo unspecified) | -0.78 | 3.53
O=C(NCCCN1CCCCC1)C(=O)Nc1ccc2nc3n(c(=O)c2c1)CCCCC3 | 0.55 | 1.24
CCc1ccc(C2C3=C(CC(c4ccc(OC)cc4)CC3=O)Nc3nnnn32)cc1 (stereo unspecified) | nt | -0.05
O=C(NC(NC(=S)Nc1cccc2ccccc12)C(Cl)(Cl)Cl)c1ccccc1F (stereo unspecified) | 5.27* | nt
CN1CCc2cc(O)c(O)cc2C1Cc1ccc(O)c(O)c1 (stereo unspecified) | nt | 38.1*
SMILES | CDC25B CDK2 inh | HIV TAR-Tat
O=C(c1noc2ncnc(N3CCOCC3)c12)N1CCCC1 | nt | 0
O=C(CCc1nc2sc3c(c2c(=O)[nH]1)CCCCC3)N1CCN(c2ccc(F)cc2)CC1 | nt | -0.48
CN(C)CCCNc1cc(N2CCOCC2)c2noc3c2c1C(=O)c1ccccc1-3 | -2.63 | 12.2*
Cc1ccc(C(C)NC(=O)c2oc3c(c2C)-c2nc(C)sc2CC3)cc1 (stereo unspecified) | nt | 0.34
Fc1ccc(NC(=S)Nc2cccc3c(NC(=S)Nc4ccc(F)cc4)cccc23)cc1 | 17.6* | nt
Cn1cccc1Cc1nnc(SCC(=O)N2CCCc3ccccc32)n1-c1ccccc1 | -2.23 | 0.28
Clc1cc2c(c3ncccc13)OCN(CCc1ccccc1)C2 | -3.53 | nt
NC(C(=O)O)C1CCCCC1 (stereo unspecified) | -0.39 | nt
C=CCSc1nc2c(c(=O)[nH]1)C(c1ccc(O)c(O)c1)CC(=O)N2 (stereo unspecified) | 16.1* | 18.5*
Cn1ncc2c(N3CCOCC3)nc(NCCCO)nc21 | nt | 1.01
O=C(Cc1ccccc1)N(c1ccc2oc(=O)sc2c1)S(=O)(=O)c1ccccc1 | -1.94 | 0.43
O=C(O[C@@H]1Cc2c(O)cc(O)cc2O[C@@H]1c1cc(O)c(O)c(O)c1)c1cc(O)c(O)c(O)c1 | nt | 25.1*
Cn1c(=O)c2c(-c3cccc(Cl)c3)c(Nc3ccccc3)oc2n(C)c1=O | nt | 1.29
COc1cc(C2CC(=O)Nc3nc(N)[nH]c(=O)c32)ccc1O (stereo unspecified) | -1.86 | -1.22
CCc1nonc1NC(=O)c1sc2cc(C)ccc2c1Cl | -1.88 | 1.39
CCOC(=O)c1nn(-c2ccccc2)c(=O)cc1NC(C)CC (stereo unspecified) | nt | 1.93
